NALP1 inh: inhibitors of NALP1 inflammasome in yeast; S. cerevisiae NALP1/ASC/caspase-1 growth, X-gal OD620, 72 h; inhibition, % at 10 µM; actives 0.61% (n = 280,000); in the data active means inhibition mostly above about 24%, no sharp cut-off; inactive means mostly below about 32%
CR mimetic SO: yeast age-related superoxide inhibition as caloric restriction mimetic; S. cerevisiae aged cells, superoxide DHE fluorescence; stronger effect = lower value; superoxide response (% of plate mean), % at 10 µM; actives 0.18% (n = 330,000);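 active means superoxide response under a set limit, about three screen SD below normal, cut at about 65% in these data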;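 further: yeast aged for seven days with compound at 30 °C before DHE staining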
dFosB activator: mouse delta FosB homodimer activation. activation, % at 25 µM. actives 0.99% (n = 340,000). AID 493131. purified delta FosB, TAMRA-CDK5 oligo fluorescence polarization; percent of positive-control signal above neutral wells;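 active means mean activation above about 17%, with every replicate also reaching it, limit read from the data, passing the limit was not always enough; inconclusive means only one of the two conditions met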
Target sequence (P13346 whole entry, looked up): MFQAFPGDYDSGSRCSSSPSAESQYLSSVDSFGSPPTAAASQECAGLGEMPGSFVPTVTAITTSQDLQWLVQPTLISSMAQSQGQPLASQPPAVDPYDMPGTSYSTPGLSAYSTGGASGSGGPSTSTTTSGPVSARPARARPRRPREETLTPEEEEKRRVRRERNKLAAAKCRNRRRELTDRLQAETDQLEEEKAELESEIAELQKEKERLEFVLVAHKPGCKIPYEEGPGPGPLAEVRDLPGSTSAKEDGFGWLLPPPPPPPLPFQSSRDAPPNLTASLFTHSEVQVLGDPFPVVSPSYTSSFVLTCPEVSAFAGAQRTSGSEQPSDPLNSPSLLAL
UBC13 polyUb: human UBC13 polyubiquitination inhibition | P61088 | UBC13 polyubiquitin chain formation, TR-FRET | inhibition, % at 20 µM | actives 0.47% (n = 330,000) | AID 485273; in the data active means inhibition above about 45%, passing the limit was not always enough; inconclusive means no clear call, values can overlap the other calls
NR3A LBD binder: modulators (binders) of human NR3A ligand-binding domain. NR3A LBD differential scanning fluorimetry, Tm shift; 0% = protein alone, 100% = glycine-bound protein. Tm shift relative to glycine control, % at 25 µM. actives 2.5% (n = 340,000). AID 1259313;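 active means melting temperature shift of at least 10% of the positive control shift, at one fixed dose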
Of the large screens only hits and unclear results are named; the others gave an inactive call. Sampled rows, rich in hits. Any-hit rate of the full collection: about 4.3%.

CC1CCCN(CCCOc2ccc(Br)cc2Cl)C1 (stereo not given)	NALP1 inh 26
CC(OC(=O)c1ccc2ncsc2c1)C(=O)NC1CCCCC1C (stereo not given)	none (no result: NALP1 inh)
Cc1cc(Br)ccc1OCCCCN1CCCCC1	none
CNc1nc(SC)n(C)c(=O)c1N=O	none (no result: dFosB activator, NR3A LBD binder)
Nc1nc(=S)ss1	none (no result: NALP1 inh, CR mimetic SO, UBC13 polyUb)
O=c1ccc2cc(S(=O)(=O)N3CCN(c4ccccc4)CC3)ccc2[nH]1	none
Cc1ccc(/C=N/Nc2ccnc3cc(Cl)ccc23)c(C)c1	NALP1 inh 60, dFosB activator 49
CCCCCC1CC(CC(=O)NC(=S)Nc2ccc([N+](=O)[O-])cc2)C(=O)O1 (stereo not given)	NR3A LBD binder 15
CCOc1ccc(NS(=O)(=O)c2ccc(C(=O)N(C)Cc3cccc(OC)c3OC)cc2)cc1	none
O=[N+]([O-])c1cccc(-c2ccc(/C=N/NC(=S)Nc3ccccc3)o2)c1	NR3A LBD binder 15
O=C(COC(=O)CNS(=O)(=O)c1ccccc1)Nc1ncc(Cl)cc1Cl	none (no result: NALP1 inh)
COc1cnc(-c2ccccn2)nc1Sc1ccc(F)cc1	none
Cc1ccc(OC(=O)NC2CCS(=O)(=O)C2)cc1C (stereo not given)	NR3A LBD binder 11
COc1ccc(C2CC(c3cccc(Cl)c3)=NN2c2ccc(S(N)(=O)=O)cc2)cc1 (stereo not given)	NR3A LBD binder 28 (no result: NALP1 inh, UBC13 polyUb)
Cc1cccc(C(=O)OCCN2CCOCC2)c1	none
CCOC(=O)c1ccc(NC(=O)CC2S/C(=N/N=C/c3c[nH]c4ccccc34)NC2=O)cc1 (stereo not given)	NR3A LBD binder 29.1
CCOc1cc(/C=N/NC(=O)c2nn(C)cc2Br)ccc1OCc1ccccc1	NR3A LBD binder 10
COc1ccc(OCc2cc(C(=O)N3CCN(CC4CC4)CC3)no2)c(Cl)c1	NALP1 inh 28.4
CCC1(C)Cc2c(sc(NC(=S)NC(=O)c3ccccc3)c2C#N)CO1 (stereo not given)	NR3A LBD binder 22
CCCCN(C(=O)c1cccc(S(=O)(=O)N(CC)c2ccccc2)c1)c1c(N)n(CC(C)C)c(=O)[nH]c1=O	none (no result: NALP1 inh, CR mimetic SO, UBC13 polyUb)
O=C(N/N=C/c1ccc(O)cc1)c1cc(-c2ccccc2)nc2ccccc12	dFosB activator 29.0, NR3A LBD binder 13.4
CN(C)CCN1C(=O)c2cccc3cc([N+](=O)[O-])cc(c23)C1=O	dFosB activator 49 (no result: NALP1 inh, CR mimetic SO, UBC13 polyUb)
O=C(NCc1cccs1)c1cc(-c2ccncc2)nc2ccc(Br)cc12	none (no result: dFosB activator, NR3A LBD binder)
CCc1ccc(NC(=S)Nc2ccc3cn[nH]c3c2)cc1	NR3A LBD binder 13.7
CSc1cccc(NC(=S)Nc2ccc(F)cc2)c1	NR3A LBD binder 14
COc1ccc(C2c3[nH]c4ccccc4c3C[C@H]3C(=O)N(C4CCN(Cc5ccccc5)CC4)CC(=O)N23)c(OC)c1 (stereo not given in full)	dFosB activator 21
CCC1S/C(=C(\C#N)C(=O)NCc2ccco2)N(c2ccc(Br)cc2)C1=O (stereo not given)	NALP1 inh 21.8
N#Cc1c(NC(=O)c2nc3ncccn3n2)sc2c1CCCCC2	NR3A LBD binder 18
Nc1c(-c2cccs2)cnc2c(-c3ccc(F)cc3)cnn12	NR3A LBD binder 30.3
O=C(NCCCSc1ccccc1)c1cc(Cl)ccc1O	NR3A LBD binder 12
O=C(Nc1ccc(Br)cc1)Nc1ccccc1Cl	NR3A LBD binder 21
c1ccc(CNc2c3ccccc3nc3ccccc23)cc1	dFosB activator 38
COc1ccc(C(CCNCc2ccccc2)c2ccc(F)cc2)cc1 (stereo not given)	none
CC(C)c1ccc(N(C(=O)c2csnn2)C(C(=O)NC2CCCC2)c2cccnc2)cc1 (stereo not given)	none
Cc1ccc(Nc2nc(Cl)c(C=O)s2)cc1Cl	NR3A LBD binder 21
COc1ccc(OC)c(/C=N/n2c(-c3n[nH]c4c3CCC4)n[nH]c2=S)c1	NR3A LBD binder 14
Cc1ccccc1NC(=O)CCNS(=O)(=O)c1cccc2nsnc12	none
COc1ccc(C(=O)Nc2ccc(N3CCCCC3)cc2)cc1Br	NR3A LBD binder 10
N#Cc1cc(-c2ccccc2)cn(Cc2c(Cl)cccc2Cl)c1=O	NR3A LBD binder 11
CCc1nnc(NC(=O)CSc2nnc(CNc3ccc(F)cc3)n2C2CCCCC2)s1	NALP1 inh 32
CCCCc1ccc(NC(=S)NCCc2ccc(F)cc2)cc1	none
C#CCOCCOCCOCCNc1nc(N2CCN(C(=O)Cn3cc(CCCN=C(N)N)nn3)CC2)nc(N2CCN(C(=O)[C@H](C)n3cc(CCCN=C(N)N)nn3)CC2)n1	none
CCOc1ccc(NC(=O)CCNC(=O)Cn2ccc3ccccc3c2=O)cc1	none
O=C(Nc1ccc2ccccc2c1)c1cccc([N+](=O)[O-])c1	NR3A LBD binder 30
Cc1ccc(NC(=O)CC2S/C(=N/N=C/C=C/c3ccccc3)NC2=O)cc1Cl (stereo not given)	NR3A LBD binder 15.2
